The whole screen tested about 5,500 compounds, of which about 2,000 (36%) were called active. Not shown: some 18% with an inconclusive outcome. No stated cut-off is given here; in the data, active means normalized growth mostly below about 0.91 (no sharp cut-off); inconclusive means no clear call, values can overlap the other calls; inactive means mostly above about 0.92. The list shows a part of the results.
Test: chemical genetic growth profiling, strain panel (AID 1159580);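 further: tested at 20 µM; growth read once vehicle control cultures reached saturation at 30 °C; 1 = growth at the plate median or of vehicle wells; lower values mean less growth of the strain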
Details: growth OD

Measured: normalized growth

Cc1cc(=O)oc2cc(O)c(O)cc12
inactive: S. cerevisiae deletion strains, locus YJR043C, strain POL32, active compounds read low 0.964 | S. cerevisiae deletion strains, locus YJR066W, strain TOR1, active compounds read low 0.913 | S. cerevisiae deletion strains, locus YKL009W, strain mrt4, active compounds read low 0.922 | S. cerevisiae deletion strains, locus YKL068W, active compounds read low 1.01 | S. cerevisiae deletion strains, locus YKL085W, strain MDH1 (second series), active compounds read low 1.02 | S. cerevisiae deletion strains, locus YKL085W, strain MDH1, active compounds read low 1.02 | S. cerevisiae deletion strains, locus YKL160W, strain elf1, active compounds read low 1 | S. cerevisiae deletion strains, locus YKL190W, strain CNB1, active compounds read low 1.01 | S. cerevisiae deletion strains, locus YKR001C, strain vps1, active compounds read low 0.934 | S. cerevisiae deletion strains, locus YKR026C, strain gcn3, active compounds read low 0.994 | S. cerevisiae deletion strains, locus YKR091W, strain srl3, active compounds read low 0.981 | S. cerevisiae deletion strains, locus YLL001W, strain dnm1, active compounds read low 0.995 | S. cerevisiae deletion strains, locus YLL026W, active compounds read low 0.989 | S. cerevisiae deletion strains, locus YLL041C, strain sdh2, active compounds read low 0.986 | S. cerevisiae deletion strains, locus YLR027C, strain aat2, active compounds read low 0.976 | S. cerevisiae deletion strains, locus YLR039C, strain RIC1, active compounds read low 0.945 | S. cerevisiae deletion strains, locus YLR058C, strain SHM2, active compounds read low 0.99 | S. cerevisiae deletion strains, locus YLR102C, strain apc9, active compounds read low 1.01 | S. cerevisiae deletion strains, locus YLR113W, strain HOG1, active compounds read low 0.954 | S. cerevisiae deletion strains, locus YLR221C, strain rsa3, active compounds read low 0.986 | S. cerevisiae deletion strains, locus YLR258W, strain gsy2, active compounds read low 1 | S. cerevisiae deletion strains, locus YLR262C, strain YPT6 (second series), active compounds read low 0.962 | S. cerevisiae deletion strains, locus YLR262C, strain YPT6, active compounds read low 1.01 | S. cerevisiae deletion strains, locus YLR268W, strain sec22, active compounds read low 0.983 | S. cerevisiae deletion strains, locus YLR320W, strain mms22, active compounds read low 0.987 | S. cerevisiae deletion strains, locus YLR330W, strain CHS5, active compounds read low 1 | S. cerevisiae deletion strains, locus YLR342W, strain FKS1 (second series), active compounds read low 0.992 | S. cerevisiae deletion strains, locus YLR342W, strain FKS1, active compounds read low 1.01 | S. cerevisiae deletion strains, locus YLR357W, strain rsc2, active compounds read low 1.01 | S. cerevisiae deletion strains, locus YLR370C, strain arc18, active compounds read low 0.982 | S. cerevisiae deletion strains, locus YLR371W, strain rom2, active compounds read low 1 | S. cerevisiae deletion strains, locus YLR384C, strain iki3, active compounds read low 0.993 | S. cerevisiae deletion strains, locus YLR418C, strain cdc73, active compounds read low 0.939 | S. cerevisiae deletion strains, locus YML016C, strain PPZ1, active compounds read low 0.994 | S. cerevisiae deletion strains, locus YML032C, strain rad52, active compounds read low 0.965 | S. cerevisiae deletion strains, locus YML120C, strain ndi1, active compounds read low 1 | S. cerevisiae deletion strains, locus YML124C, strain tub3, active compounds read low 1.01 | S. cerevisiae deletion strains, locus YMR058W, strain fet3, active compounds read low 0.989 | S. cerevisiae deletion strains, locus YMR078C, strain ctf18, active compounds read low 1 | S. cerevisiae deletion strains, locus YMR125W, strain sto1, active compounds read low 1.04 | S. cerevisiae deletion strains, locus YMR129W, active compounds read low 1 | S. cerevisiae deletion strains, locus YMR205C, strain PFK2, active compounds read low 1.02 | S. cerevisiae deletion strains, locus YMR223W, strain ubp8, active compounds read low 0.951 | S. cerevisiae deletion strains, locus YMR231W, strain pep5, active compounds read low 0.998 | S. cerevisiae deletion strains, locus YMR307W, strain GAS1, active compounds read low 1.01 | S. cerevisiae deletion strains, locus YNL067W, strain RPL9B, active compounds read low 0.994 | S. cerevisiae deletion strains, locus YNL071W, strain lat1, active compounds read low 0.988 | S. cerevisiae deletion strains, locus YNL128W, strain TEP1, active compounds read low 1.01 | S. cerevisiae deletion strains, locus YNL183C, strain NPR1, active compounds read low 0.902 | S. cerevisiae deletion strains, locus YNL209W, strain ssb2, active compounds read low 1 | S. cerevisiae deletion strains, locus YNL233W, strain BNI4, active compounds read low 0.961 | S. cerevisiae deletion strains, locus YNL248C, strain rpa49, active compounds read low 0.941 | S. cerevisiae deletion strains, locus YNL250W, strain rad50, active compounds read low 1.02 | S. cerevisiae deletion strains, locus YNL271C, strain bni1, active compounds read low 0.993 | S. cerevisiae deletion strains, locus YNL298W, strain CLA4, active compounds read low 0.961 | S. cerevisiae deletion strains, locus YNL307C, strain MCK1, active compounds read low 0.989 | S. cerevisiae deletion strains, locus YNL322C, strain KRE1 (second series), active compounds read low 0.995 | S. cerevisiae deletion strains, locus YNR049C, strain mso1, active compounds read low 0.989 | S. cerevisiae deletion strains, locus YNR052C, strain pop2, active compounds read low 0.974 | S. cerevisiae deletion strains, locus YOL006C, strain TOP1, active compounds read low 0.805 | S. cerevisiae deletion strains, locus YOL012C, strain htz1 1.25 | S. cerevisiae deletion strains, locus YOL147C, strain pex11, active compounds read low 0.993 | S. cerevisiae deletion strains, locus YOR001W, strain rrp6, active compounds read low 0.967 | S. cerevisiae deletion strains, locus YOR061W, strain CKA2, active compounds read low 1 | S. cerevisiae deletion strains, locus YOR069W, strain VPS5, active compounds read low 1.01 | S. cerevisiae deletion strains, locus YOR070C, strain gyp1, active compounds read low 0.99 | S. cerevisiae deletion strains, locus YOR080W, strain dia2, active compounds read low 0.975 | S. cerevisiae deletion strains, locus YOR083W, strain WHI5, active compounds read low 0.978 | S. cerevisiae deletion strains, locus YOR106W, strain vam3, active compounds read low 0.993 | S. cerevisiae deletion strains, locus YOR136W, strain idh2, active compounds read low 1 | S. cerevisiae deletion strains, locus YOR144C, strain elg1, active compounds read low 1 | S. cerevisiae deletion strains, locus YOR184W, strain ser1, active compounds read low 0.88 | S. cerevisiae deletion strains, locus YOR231W, strain MKK1, active compounds read low 0.904 | S. cerevisiae deletion strains, locus YOR265W, strain rbl2, active compounds read low 0.989 | S. cerevisiae deletion strains, locus YOR270C, strain vph1, active compounds read low 0.893 | S. cerevisiae deletion strains, locus YOR290C, strain snf2, active compounds read low 0.937 | S. cerevisiae deletion strains, locus YOR316C, strain cot1, active compounds read low 1 | S. cerevisiae deletion strains, locus YPL051W, strain arl3, active compounds read low 0.987 | S. cerevisiae deletion strains, locus YPL078C, strain atp4, active compounds read low 0.992 | S. cerevisiae deletion strains, locus YPL106C, strain sse1, active compounds read low 0.978 | S. cerevisiae deletion strains, locus YPL240C, strain hsp82, active compounds read low 0.994 | S. cerevisiae deletion strains, locus YPL256C, strain CLN2, active compounds read low 0.936 | S. cerevisiae deletion strains, locus YPR119W, strain clb2, active compounds read low 1.01 | S. cerevisiae deletion strains, locus YPR141C, strain kar3, active compounds read low 1.02 | S. cerevisiae deletion strains, locus YPR163C, strain tif3, active compounds read low 1.02 | S. cerevisiae deletion strains, locus YPR167C, strain met16, active compounds read low 0.981 | S. cerevisiae deletion strains, strain wtn01, active compounds read low 0.988 | S. cerevisiae strains, strain wild type, active compounds read low 1.01

Reference: PubChem BioAssay AID1159580 (chemical genetic matrix, 2015)
